Screen size: about 48,000 compounds; about 13,000 (27%) showed an effect of 50% or more. Some of the results follow.
These compounds were tested on Wolbachia pipientis (assay: Anti-Wolbachia Cell-Based Screen). Settings: 5 µM.
Format: functional
Design: scale not given: in the data most compounds retested in dose-response had high values

In order of rising “Percent Effect” value:
1. CC(Cn1cccn1)NC(=O)Nc1ccc(N2CCCCC2)nc1 (configuration not stated)  -23.5%
2. CCN1C(=O)[C@H]2CN(Cc3cccnc3)C[C@H]2C12CCN(C(C)=O)CC2  -22.31%
3. CN(C)c1ccc(CNC2(c3ccc(F)cc3)CCOCC2)cc1F  -20.17%
4. O=C(NC1CC1)N1CCCC2(CCNC2=O)C1 (configuration not stated)  -20.05%
5. CC(C(=O)NCc1ccnc(Oc2ccc(F)cc2)c1)n1cncn1 (configuration not stated)  -19.79%
6. Cc1noc(C)c1CC(=O)OCc1nc(N)c2ccccc2n1  -18.91%
7. CC(=O)N1Cc2ccccc2C[C@H]1C(=O)N(C)CCc1ccccn1  -17.28%
8. CN(CCc1ccccc1)C(=O)c1cc(CN2CCC(O)CC2)on1  -17.23%
9. CC(Cn1cccn1)NC(=O)Nc1ccc(N2CCCC2)nc1 (configuration not stated)  -16.81%
10. CN1CCC(N(C)CCC(=O)N2CCC(OCc3ccccc3)CC2)C1 (configuration not stated)  -15.08%
11. CC(C)(C)c1nccc(N2CCN(C3CCS(=O)(=O)C3)CC2)n1 (configuration not stated)  -14.65%
12. CC(C)Cn1cnnc1C1CCCN1C(=O)c1cc2ccccn2c1 (configuration not stated)  -13.41%
13. CC(Cc1cncs1)Nc1ncnc2cccc(F)c12 (configuration not stated)  -13.2%
14. CC1CCC(N2CCC(NS(=O)(=O)CCOC(C)C)CC2)CC1 (configuration not stated)  -12.56%
15. CN(CCc1ccccc1)C(=O)CN1C(=O)OC[C@@H]1c1ccccc1  -12.26%
16. COc1ccc(Oc2ccc(CNC(=O)C(C)n3cncn3)cn2)cc1 (configuration not stated)  -12.03%
17. COc1c(F)cc(NCC(=O)NC(C)(C#N)C2CC2)cc1F (configuration not stated)  -10.88%
18. CN(CC1CC1)C(=O)CN(Cc1cccc(O)c1)C1CCC(O)CC1 (configuration not stated)  -10.37%
19. CCSc1ccc(C(C)NC(=O)CCS(C)(=O)=O)cc1 (configuration not stated)  -10.2%
20. CC(Cc1ccco1)NC(=O)Nc1ccc(N2CCOCC2)nc1 (configuration not stated)  -10%
21. CC(C)NCc1cc2n(n1)CCN(C1CCCCC1)C2  -9.171%
22. CC(OCC(F)(F)F)C(=O)Nc1ccc(-n2cncn2)nc1 (configuration not stated)  -8.836%
23. CCCN1CCCn2nc(CNC(=O)C3CCOC3)cc2C1 (configuration not stated)  -8.283%
24. CN(C)C(=O)CN1C[C@H]2CCN(C(=O)C3CCCO3)CC[C@H]2S1(=O)=O (some centres not stated)  -8.272%
25. CN1CCC(N(C)CCC(=O)N2CCC(CCc3ccccc3)CC2)C1 (configuration not stated)  -7.751%
26. O=C(NCc1ccco1)c1ccc(N2CCOCC2)cc1  -7.738%
27. Cc1csc2c(N3CCC(NCCCc4ccncc4)CC3)ncnc12  -7.721%
28. CN(Cc1cnn(C)c1)C(=O)C1COc2ccccc2C1 (configuration not stated)  -7.691%
29. CC(C)Cc1noc(CC2CCS(=O)(=O)C2)n1 (configuration not stated)  -7.316%
30. CCn1cc(CN2CCC(NS(C)(=O)=O)CC2)cc1C#N  -7.298%
31. CC/C=C(/C)C(=O)N1CSCC1C(=O)N(C)CCc1ccncc1 (configuration not stated)  -7.241%
32. O=C(NCCCc1ccco1)c1ccc(N2CCOCC2)cc1  -6.417%
33. O=C(CN1CCN(CCO)CC1)NC(C1CC1)C1CC1  -6.092%
34. CN1CCC(N(Cc2ccccc2)C(=O)c2ccn3cncc3c2)CC1  -5.801%
35. Cc1nc(CCCNC(=O)c2coc(CN3CCOCC3)c2)sc1C  -5.742%
36. Cc1csc(CN(CC2CCCO2)C(=O)c2cccnc2C)n1 (configuration not stated)  -5.515%
37. CN1CCCc2ccc(S(=O)(=O)NC(=O)C3CC=CC3)cc21  -3.642%
38. CC(C)CN1CCCn2nc(CNC(=O)NC(C)(C)C)cc2C1  -2.187%
39. Cc1nc(C)n(CC2CCCCN2CC(=O)Nc2cccnc2)n1 (configuration not stated)  -1.265%
40. CN1CCC(N2C[C@H](O)C[C@H]2c2nc(Cc3ccccc3)no2)CC1  -1.075%
41. CC(C(=O)Nc1ccc(N2CCCC2)nc1)n1ccnc1 (configuration not stated)  -0.9927%
42. CC(C(=O)Nc1ccc(N2CCCC2)nc1)n1cncn1 (configuration not stated)  -0.2792%
43. O=C(NCc1ccco1)Nc1ccc2nc(N3CCOCC3)oc2c1  -0.2531%
44. CCOc1ccnc(N2CCCN(c3nc(C4CC4)ns3)CC2)n1  -0.1352%
45. CCC(=O)N1CSCC1C(=O)N(C)CCc1ccccc1 (configuration not stated)  -0.07211%
46. CN1CCC(N(Cc2ccccc2)C(=O)c2ccn3ccnc3c2)CC1  0.1453%
47. O=C(Cc1ccccc1O)Nc1ccc(N2CCCC2)nc1  0.2058%
48. CC1CCCCN1C1CN(c2ccnc(C(=O)NCc3ccco3)c2)C1 (configuration not stated)  0.5235%
49. O=C(c1ccc(Cl)s1)N1CCCn2nc(CN3CC[C@H](F)C3)cc2C1  0.8139%
50. Cc1nc(C(C)N(C)Cc2nc(CCC(C)C)no2)c(C)s1 (configuration not stated)  1.881%
51. Cc1nc(COc2cccc(C#N)c2)no1  2.018%
52. CN1CCC(N(Cc2ccccc2)C(=O)c2nccn3ccnc23)CC1  3.341%
53. CCN1CCc2[nH]cnc2C12CCN(c1ncc(C(=O)O)cc1Cl)CC2  3.404%
54. CCCC(Nc1nc(COCC)nc2c1CCNCC2)c1nccn1C (configuration not stated)  3.628%
55. CCC(CC)CN1CCCn2nc(CNC(=O)COC)cc2C1  4.127%
56. CC(C(=O)Nc1cccc(N2CCCCC2)c1)n1cncn1 (configuration not stated)  4.529%
57. COc1ccccc1S(=O)(=O)N1CC(N(C)C)Cc2ccccc21 (configuration not stated)  4.709%
58. CC(C)COCC(NC(=O)c1cc[nH]n1)c1ccco1 (configuration not stated)  4.731%
59. CCOCCCNC(=O)c1cc(C(C)C)nc(N2CCCCCC2)n1  4.863%
60. CCC(=O)N1CCCC1c1nccnc1Nc1nc(C)cc(C)n1 (configuration not stated)  4.912%
61. Cc1cnc(C(=O)N[C@H]2CN(CCS(C)(=O)=O)C[C@@H]2C2CC2)cn1  4.986%
62. O=C(c1ccccc1F)N1CCN(c2ccc(-n3cccn3)nn2)CC1  5.073%
63. CCN(CC(=O)N(C)C)S(=O)(=O)c1cnc2c(c1)c(C)nn2C  5.433%
64. COC(=O)c1sc2nc3c(c(C(F)(F)F)c2c1N)CN(C(C)=O)CC3  5.653%
65. COCC(NC(=O)NCc1ccc(C)c(F)c1)c1ccco1 (configuration not stated)  5.842%
66. CCCOC1CCCN(c2ccnc(C(=O)NCc3ccco3)c2)C1 (configuration not stated)  6.201%
67. CN1CCC(N2CCC(CN(Cc3ccncc3)C3CCC3)CC2)CC1  7.68%
68. CC(C)c1nnc(NCc2cc3n(n2)CCN(C2CCCCC2)C3)s1  8.692%
69. Brc1ccc(C2(CNCc3cc[nH]c3)CCOCC2)cc1  10.2%
70. CCOC(=O)N1CCN(c2nc(N)c3ccccc3n2)CC1.Cl  10.93%
71. Cc1cnc(N2CCC(OCCN3CCCCC3)C2)nc1C (configuration not stated)  11.15%
72. CN(Cc1ccccc1)C(=O)[C@@H]1Cc2[nH]cnc2CN1C  13.33%
73. CO[C@H]1CN(Cc2cc(Cn3cncn3)c(C)cc2C)CC[C@H]1N  13.4%
74. Cn1cc(CNCCNC(=O)Cc2ccccc2)c(-c2cccnc2)n1  13.61%
75. CC(C)CN1CCCn2nc(CNC(=O)OCc3ccccc3)cc2C1  17.53%
76. COC(=O)NCc1cc2n(n1)CCCN(C(C)=O)C2  17.7%
77. Cc1nc(CC(=O)NCc2csc(N3CCCC3)n2)cs1  17.94%
78. COCc1ccccc1C(=O)N(C)Cc1ncc(C)c(OC)c1C  29.72%
79. CCc1ccsc1C(=O)N(C)CCc1ccncc1  33.97%
80. CN1CC[C@H](N(C)Cc2ccccc2)C[C@H](O)C1  67.42%
81. Cc1cc(C)nc(Nc2nccnc2C2CCCN(C(C)C)C2)n1 (configuration not stated)  76.04%
82. Cc1cc(C)nc(Nc2nccnc2C2CCCN(C(CO)CO)C2)n1 (configuration not stated)  89.81%
83. CC(=O)N1CCCC(c2nccnc2Nc2nc(C)cc(C)n2)C1 (configuration not stated)  92.16%
84. CC(C(=O)Nc1ccc(N2CCCC2)nc1)n1cccn1 (configuration not stated)  93.36%
85. CC(=O)N1N=C(c2ccccc2)OC1C(=O)N(C)CCc1ccccc1 (configuration not stated)  94.62%
86. CC(C(=O)Nc1ccc(N2CCCCC2)nc1)n1cncn1 (configuration not stated)  95.56%
87. CN1CC[C@H](N(Cc2ccccc2)Cc2ccccc2)C[C@H](O)C1  97.14%
88. COCc1ccccc1C(=O)OCc1noc(C)n1  97.59%
89. CC1CCC(NS(=O)(=O)CC(=O)NC(C2CC2)C2CC2)CC1 (configuration not stated)  99.55%
90. CN1CC[C@H](N(Cc2ccccc2)CC2CC2)C[C@H](O)C1  101.2%
91. CN1CC[C@H](N(Cc2ccccc2)C2COC2)C[C@H](O)C1  101.7%
92. CCOCc1nc(N2CCOCC2)sc1C(=O)NCCCc1ccco1  102.3%
93. COc1ccc(NC(=O)C(C)n2cncn2)cn1 (configuration not stated)  104.1%
94. CC(C(=O)Nc1ccc(N2CCOCC2)nc1)n1cncn1 (configuration not stated)  104.2%
95. CC(C(=O)Nc1ccc(N2CCCCC2)nc1)n1ccnc1 (configuration not stated)  105.1%
96. CC(=O)N1N=C(c2ccccc2)OC1C(=O)N(C)Cc1ccccc1 (configuration not stated)  105.2%
97. CC(=O)N1N=C(c2ccncc2)OC1C(=O)N(C)CCc1ccccc1 (configuration not stated)  108.6%
98. CC(=O)N1N=C(c2ccco2)OC1C(=O)N(C)CCc1ccccc1 (configuration not stated)  108.8%
99. CCCOC(C)C(=O)NCc1cc2n(n1)CCCN(C1CCCCC1)C2 (configuration not stated)  111%
100. Cc1nc(COC(=O)c2cccnc2C)no1  111.5%
101. CCC(OC)C(=O)NCc1cc2n(n1)CCCN(C1CCCCC1)C2 (configuration not stated)  113.3%
102. CCOCc1nc(N2CCCC2)sc1C(=O)NCc1ccco1  113.4%
103. Cc1cc(C)nc(Nc2nccnc2C2CCCN(CCO)C2)n1 (configuration not stated)  115.9%
104. CCOCc1nc(N2CCCC2)sc1C(=O)NCCC(=O)OCC  118%
105. CN[C@@H](CO)C(=O)NCc1cc2n(n1)CCCN(C1CCCCC1)C2  120.8%
106. CCC(C)NC(=O)NCc1cc2n(n1)CCCN(C1CCCCC1)C2 (configuration not stated)  123%
107. CCOCc1nc(N2CCOCC2)sc1C(=O)NCc1ccco1  132.8%
